KB-V1 MDR tox = KB-V1 MDR subline cytotoxicity | KB-V1 MDR cells viability, CellTiter-Glo, 72 h | Potency, µM (series often up to 46.1 µM), hits mostly cytotoxic | 400,000 compounds, 3.4% hits; further: on the % scale 0 is the no-effect control and ±100 the full control effect; nearly all actives have a fitted effect of over 60% in size
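KB-V1 MDR subline cells in DMEM (phenol-red free, 10% FBS) exposed to compounds in qHTS concentration series for 72 h at 37 degrees C. Viability read by CellTiter-Glo luminescence; concentration-effect curves fitted after normalization and correction.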
HT1080NT lethal = kills 2HG-producing HT-1080-NT fibrosarcoma cells; Potency, µM (highest dose often 46.1 µM), for the others: top-dose activity, negative = less viability, actives largely listed as cytotoxic; 360,000 compounds, 1.6% hits; AID 686970; HT-1080-NT fibrosarcoma viability, CellTiter-Glo ATP luminescence, 48 h;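 further: NT is the 2HG producing partner of a matched IDH1 knockdown line; 0% = DMSO-treated cells and -100% = media-only wells without cells; nearly all actives have a fitted effect of over 55% in size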
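750 cells/well, RPMI + 5% FBS; 2 h settle, compound pin-transfer, 48 h at 37 degrees C. CellTiter-Glo 10 min RT, luminescence. Normalized to DMSO and media-only wells.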
SW480 rereplic = DNA re-replication induction in SW480 cells. Potency, µM (top dose mostly 46.1 µM), inactives show at the highest dose re-replication activation, most hits filed as activators. AID 624297. SW480 DNA re-replication, Hoechst DNA content imaging, 48 h. 340,000 compounds, 1.8% hits; further: % of control where 0% means no effect; nearly all actives have a fitted effect of over 55% in size
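Readout is total intensity of Hoechst-stained nuclei, excited at 405 nm and collected at 500-530 nm. Compound treatment lasted 48 hr at 37 C in 5% CO2 before staining.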
HT1080 IDH1KD tx = toxicity to HT-1080 IDH1 knockdown cells (counter line) | 360,000 compounds, 2% hits | Potency, µM (highest dose often 46.1 µM), for inactives: at the top dose activity, negative = toxicity, usual class: cytotoxic | AID 686971 | HT-1080 IDH1 knockdown viability, ATP luminescence, 48 h;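 further: 0% = DMSO wells and -100% = cell-free medium wells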
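Using the IDH1-knockdown HT-1080 line run in the same batch and compound series as the NT line, viability after 48 h at 37 °C was determined by CellTiter-Glo luminescence and expressed as % activity.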
KB-3-1 cytotox = kills parental KB-3-1 adenocarcinoma cells; KB-3-1 viability, CellTiter-Glo ATP luminescence, 72 h; Potency, µM (doses to about 46.1 µM), actives largely listed as cytotoxic; 400,000 compounds, 1.4% hits; AID 1347075; further: on the % scale 0 is the no-effect control and ±100 the full control effect; nearly all actives have a fitted effect of over 60% in size
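Cytotoxicity in the drug-sensitive parental line KB-3-1 was scored as loss of CellTiter-Glo luminescence following 72 h incubation with compound. Values come from curve fitting of normalized concentration-response data.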
MCF10A rerep = DNA re-replication induction in MCF 10a cells; MCF 10A DNA re-replication, Hoechst nuclear intensity, 48 h; 350,000 compounds, 2.9% hits; AID 624296; Potency, µM (series often up to 46.1 µM), without a hit: top-dose activity, positive = re-replication, hits mostly activators; further: % of control where 0% means no effect; nearly all actives have a fitted effect of over 50% in size
Numbers without * were called inactive; i = inactive; u = inconclusive; x = not tested or not shown; [ ] = dose if it differs, or a comment. Hits are enriched below; roughly 8% of the tested compounds scored in any of these assays. The call rests on the fitted dose curve; in most records, active means well fitted curve in the direction sought with a large enough effect; inconclusive means small, poorly fitted or top-dose-only effect, or another doubt; inactive means no such curve, though single readings can be large; an effect the other way counts as inactive or inconclusive. Potency means the concentration at half of the fitted maximal effect.

SMILES	KB-V1 MDR tox	HT1080NT lethal	SW480 rereplic	HT1080 IDH1KD tx	KB-3-1 cytotox	MCF10A rerep
Cc1ccc(-c2nc(NCCCN(C)C)c3ccccc3n2)cc1	i	u	x	u	i	x
CCn1c(=O)n(-c2ccc3c(c2)OCO3)c2nc(-c3cc(OC)ccc3OC)nc(C(N)=O)c21	i	x	x	x	i	x
COCc1cc(C)nc2sc(C(=O)Nc3nccs3)c(N)c12	i	10%	0%	6%	i	16µM*
CCN(CC)S(=O)(=O)c1ccc(Cl)c(NC(=S)NC(=O)C2CCCC2)c1	i	-9%[9.24 µM]	4.6µM*	u	i	u
CC(=NNC(=O)c1ccncc1)c1ccc2ccccc2c1O	u	u	2.3µM*	5.8µM*	u	18µM*
Cc1ccc(-c2ccc(=O)n(CC(=O)Nc3ccc(F)c(Cl)c3)n2)cc1C	i	x	x	x	i	x
COc1ccc(-c2c[n+]3c(n2-c2ccccc2)SCC3)cc1OC	i	7%	-5%	8%	i	0%
Nc1ccc(/C=C/c2ccnc3ccccc23)cc1[N+](=O)[O-]	i	x	x	x	i	x
COc1ccc(/C=C/C(=O)c2ccccc2O)cc1	i	10%	0.1µM*	1%	i	10%
COc1ncc(-c2c(-c3ccccc3OC)sc3ccccc23)cn1	i	u	x	16µM*	u	x
CC1=C(c2ccccc2)C(O)(c2ccccc2)C(C)C1=O (centres undefined)	u	u	u	u	u	21µM*
Oc1cccc(-c2csc(C(O)(c3ccccc3)C(F)(F)F)n2)c1 (centres undefined)	i	u	x	-17%	i	x
CN(NC(=O)Nc1ccccc1)c1cnn(C)c(=O)c1Cl	u	-13%	3%	3%	i	2.3µM*
COc1ccc(C(=O)CC(=O)Nc2ccc([N+](=O)[O-])cc2)cc1	i	u	-2%	u	i	u
COc1cc(OC)c(NC2=CC(=O)C(=O)c3ccccc32)cc1Cl	4.1µM*	21µM*	u	8.2µM*	4.6µM*	17%
Cn1c(SCc2cc(=O)n3cc(Br)ccc3n2)nnc1C1COc2ccccc2O1 (centres undefined)	12µM*	0%	-2%	9%	i	0%
CCN(CC)S(=O)(=O)c1ccc(/C=C/C(=O)Nc2ccc(F)c(F)c2F)cc1	u	-23%	7%	u	4.6µM*	-4%
Cc1ccc(-n2cnc(N)c2C(=O)c2cccc([N+](=O)[O-])c2)cc1	u	-18%	u	-14%	i	15µM*
CCOC(=O)CSc1nc2ccc(NC(=O)CSc3nnnn3Cc3ccccc3)cc2s1	i	-6%	3%	-8%	u	-1%
CC(C)(C)c1ccc(C2CC2C(=O)N/N=C\c2ccc[nH]2)cc1 (centres undefined)	u	2.6µM*	u	1.6µM*	15µM*	u
CCCCCNC(=O)C1CCC(Cn2c(=O)c3sccc3n(CC)c2=O)CC1 (centres undefined)	i	x	x	x	i	x
Cc1ccc(C)c(N2CCN(C(=O)Cc3ccc(-n4c(=O)[nH]c5ccsc5c4=O)cc3)CC2)c1	i	-8%	-2%	-14%	i	u
S=C(NNc1ccnc2cc(Cl)ccc12)Nc1ccccc1Cl	u	u	u	u	23µM*	u
CCc1ccc(NS(=O)(=O)c2[nH]ncc2C(=O)OC)cc1	u	x	x	x	i	x
COc1ccc(NC(=O)CSc2cc(C)nc3c(-c4ccccc4)cnn23)cc1	i	4%	u	5%	i	9.2µM*
